From PubChem BioAssay (NCI) come the findings set out here.

The structures appear in SMILES notation. About 83,000 compounds went through this panel and 20% of them were active in at least one assay; those are over-represented in the sample as a whole.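 Treatment: one concentration, 48 hours, 96-well format. Scoring: percent growth, with anything below 10 considered active.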 Values without a mark were called inactive. Activity calls are given as the source filed them.

Test systems include NCI-H23 lung; NCI-H226 lung; NCI-H322M lung; HOP-62 NSCLC; NCI-H460 lung; HOP-92 NSCLC; NCI-H522 lung; A549/ATCC NSCLC; 786-0 renal; COLO 205 colon.
What all share (experiment): NCI-60 one-dose screen, 48 h (100 = growth as untreated, 0 = no growth, -100 = all killed)
Common to all, as to details: 10 µM unless noted

Turning to `O=C(Nc1cccc(Oc2nnc(Cl)c3ccccc23)c1)Nc1ccc(Cl)c(C(F)(F)F)c1`, the growth in the experiment with NCI-H23 lung is -52.4% (active); in the experiment with NCI-H226 lung, -28.2% (active); in the experiment on NCI-H322M lung, -5.16% (active); in the experiment with HOP-62 NSCLC, -81.6% (active); in the experiment with NCI-H460 lung, -77.4% (active); with HOP-92 NSCLC, -38.4% (active). Moreover, the growth was -67.5% (active) with NCI-H522 lung, -21.9% (active) with A549/ATCC NSCLC, -42.8% (active) with 786-0 renal and -69.3% (active) with COLO 205 colon.
Turning to `COc1cccc2c1C(=O)c1c(O)c3c(c(O)c1C2=O)CC(O)(/C(C)=N/NC(=O)CCCCC(=O)N/N=C(\C)C1(O)Cc2c(O)c4c(c(O)c2C(OC2CC(N)C(O)C(C)O2)C1)C(=O)c1c(OC)cccc1C4=O)CC3OC1CC(N)C(O)C(C)O1` (stereo not given), the growth in the experiment on NCI-H23 lung was -31.9% [5 µM] (active); in the experiment with NCI-H226 lung, -56.1% [5 µM] (active); in the experiment on NCI-H322M lung, -10.2% [5 µM] (active); in the experiment on HOP-62 NSCLC, -1.23% [5 µM] (active); with NCI-H460 lung, -10.2% [5 µM] (active); in the experiment on HOP-92 NSCLC it was -50.7% [5 µM] (active). Also, the growth is -57.7% [5 µM] (active) in the experiment with NCI-H522 lung, -22% [5 µM] (active) with A549/ATCC NSCLC, 4.75% [5 µM] (active) in the experiment with 786-0 renal and -91.9% [5 µM] (active) with COLO 205 colon.
On to `Cc1ccc(-n2c(-c3ccccc3)c(-c3ccccc3)c3c(SCC(=O)n4[nH]c(N)cc4=O)ncnc32)cc1`, for which the growth was 90.8% in the experiment on NCI-H23 lung; 88.8% in the experiment on NCI-H226 lung; 101% with NCI-H322M lung; 87.6% in the experiment on HOP-62 NSCLC; 103% in the experiment with NCI-H460 lung; 74.7% in the experiment on HOP-92 NSCLC. In addition, the growth with NCI-H522 lung is 79.6%; in the experiment with A549/ATCC NSCLC it was 92.5%; with 786-0 renal, 96.6%; with COLO 205 colon it was 94.4%.
Turning to `CCCCCCCCCCCCCCCCCCOc1ccc(CC(=O)OCC[N+]2(C)CCCC2)cc1`, the growth in the experiment on NCI-H23 lung is 93.2%; in the experiment on NCI-H226 lung, 92.6%; in the experiment on NCI-H322M lung, 102%; in the experiment with HOP-62 NSCLC, 101%; in the experiment on NCI-H460 lung it was 99.7%; with HOP-92 NSCLC, 110%. Besides, the growth in the experiment with NCI-H522 lung is 96.8%; in the experiment on A549/ATCC NSCLC it was 97.2%; in the experiment with 786-0 renal, 96.2%; in the experiment on COLO 205 colon it was 107%.
With `NC(=S)Nc1cccc(O)c1`, the growth in the experiment with NCI-H23 lung is 90.6%; with NCI-H226 lung, 96.9%; with NCI-H322M lung it was 88.9%; in the experiment on HOP-62 NSCLC it was 89.8%; in the experiment on NCI-H460 lung, 104%; with HOP-92 NSCLC it was 98.9%. In addition, the growth in the experiment on NCI-H522 lung was 93.1%; in the experiment on A549/ATCC NSCLC, 99.8%; in the experiment on 786-0 renal, 100%; in the experiment with COLO 205 colon, 129%.
`Cc1cc(NCc2cc(Nc3ccnc4cc(Cl)ccc34)ccc2F)nc(N2CCN(c3ccccc3)CC2)n1`: the growth in the experiment with NCI-H23 lung was 62.8%; in the experiment with NCI-H226 lung, 55.4%; in the experiment on NCI-H322M lung, 74.1%; with HOP-62 NSCLC it was 62%; in the experiment with NCI-H460 lung, 44.9%; in the experiment on HOP-92 NSCLC, 20.6%. Besides, the growth in the experiment on NCI-H522 lung is 45.6%; in the experiment on A549/ATCC NSCLC, 50.6%; in the experiment with 786-0 renal, 64.8%; in the experiment with COLO 205 colon, 13.6%.
For the compound `Cc1cc(=O)oc2c1ccc1oc(C#N)c(C)c12`, the growth was 97.9% in the experiment with NCI-H23 lung; 107% with NCI-H226 lung; 98.9% with NCI-H322M lung; 103% in the experiment with HOP-62 NSCLC; 108% in the experiment on NCI-H460 lung; 82% in the experiment with HOP-92 NSCLC. Also, the growth in the experiment on NCI-H522 lung was 102%; in the experiment with A549/ATCC NSCLC, 99.8%; in the experiment on 786-0 renal, 84.9%; with COLO 205 colon, 121%.
On to `O=c1c2c3c(sc2nc(N/N=C/c2ccc(Br)cc2)n1Cc1ccccc1)CCCC3`, for which the growth in the experiment with NCI-H23 lung is 68.2%; in the experiment with NCI-H226 lung, 79.6%; in the experiment on NCI-H322M lung, 71.4%; with HOP-62 NSCLC, 65.6%; in the experiment on NCI-H460 lung, 69.4%; in the experiment on HOP-92 NSCLC, 57.8%. Moreover, the growth is 61.2% in the experiment on NCI-H522 lung, 74.8% in the experiment on A549/ATCC NSCLC, 56.7% with 786-0 renal and 75.4% in the experiment with COLO 205 colon.
As for `Cc1ccc(N(C(=O)CCc2c[nH]c3ccccc23)[C@H](C(=O)Nc2ccc(Cl)cc2)c2cccc([N+](=O)[O-])c2)cc1`, the growth was 92.8% in the experiment on NCI-H23 lung; 74.9% in the experiment on NCI-H226 lung; 79.1% with NCI-H322M lung; 68% in the experiment with HOP-62 NSCLC; 98.2% in the experiment on NCI-H460 lung; 75.9% with HOP-92 NSCLC. Moreover, the growth with NCI-H522 lung was 64.2%; with A549/ATCC NSCLC, 73.8%; in the experiment with 786-0 renal it was 90.5%; in the experiment on COLO 205 colon, 95%.
Turning to `CN(c1ccccc1)c1ccc2c(c1)OCCC21CC1Nc1cnccc1C(=O)O` (stereo not given), the growth in the experiment on NCI-H23 lung is 95.4%; with NCI-H226 lung, 63.9%; in the experiment on NCI-H322M lung, 87.5%; in the experiment with HOP-62 NSCLC, 63.2%; in the experiment on NCI-H460 lung, 45.7%; with HOP-92 NSCLC, 101%. In addition, the growth in the experiment on NCI-H522 lung was 63.7%; in the experiment on A549/ATCC NSCLC, 83.4%; in the experiment on 786-0 renal it was 72.9%; with COLO 205 colon, 68.6%.
For the compound `C=CCn1c(C)nc2cc(Nc3nc(Cl)nc4ccccc34)ccc21`, the growth was 97.9% with NCI-H23 lung; 90.1% with NCI-H226 lung; 109% in the experiment on NCI-H322M lung; 108% in the experiment on HOP-62 NSCLC; 99.2% with NCI-H460 lung; 91.9% in the experiment on HOP-92 NSCLC. The growth in the experiment with NCI-H522 lung is 97.4%; in the experiment with A549/ATCC NSCLC, 81.4%; with 786-0 renal, 87.8%; in the experiment with COLO 205 colon it was 126%.
As for `Cc1ccc(-c2cc(-c3cccnc3)[nH]c(=O)c2C#N)cc1`, the growth in the experiment with NCI-H23 lung was 103%; with NCI-H226 lung it was 99.2%; in the experiment on NCI-H322M lung it was 103%; in the experiment on HOP-62 NSCLC, 107%; with NCI-H460 lung it was 107%; with HOP-92 NSCLC it was 97.9%. For the same compound, the growth with NCI-H522 lung was 94%; in the experiment with A549/ATCC NSCLC, 102%; in the experiment on 786-0 renal, 101%; in the experiment with COLO 205 colon, 118%.
Take `CCC(CO)Nc1nc2ccc(Cl)cc2c2ccccc12` (stereo not given): the growth with NCI-H23 lung is 73.9%; in the experiment on NCI-H226 lung it was 65.3%; in the experiment with NCI-H322M lung, 47.2%; with HOP-62 NSCLC, 60.3%; with NCI-H460 lung it was 25.1%; with HOP-92 NSCLC, 48.9%. Moreover, the growth is 58.6% with NCI-H522 lung, 55.3% in the experiment with A549/ATCC NSCLC, 41.6% with 786-0 renal and 86.4% in the experiment on COLO 205 colon.
With `CNc1ccc(NC)c2c1C(=O)c1ccccc1C2=O`, the growth was 70.1% in the experiment on NCI-H23 lung; 79.1% with NCI-H226 lung; 84% in the experiment with NCI-H322M lung; 87% in the experiment on HOP-62 NSCLC; 91% in the experiment on NCI-H460 lung; 78.3% in the experiment with HOP-92 NSCLC. The growth in the experiment with NCI-H522 lung is 97.1%; in the experiment on A549/ATCC NSCLC, 100%; in the experiment with 786-0 renal, 92.1%; with COLO 205 colon, 108%.
